The full ranking holds about 35,000 sequences; the median of “fluorescence intensity (a.u.)” is about 10,000, and the highest 2% start at about 52,000. What follows is part of a selection rich in the highest values, with near analogues and random picks from the rest.

The test has as its target T1, OsWOX13 (Oryza sativa, UniProt Q5QMM3 1-267).
T1 sequence: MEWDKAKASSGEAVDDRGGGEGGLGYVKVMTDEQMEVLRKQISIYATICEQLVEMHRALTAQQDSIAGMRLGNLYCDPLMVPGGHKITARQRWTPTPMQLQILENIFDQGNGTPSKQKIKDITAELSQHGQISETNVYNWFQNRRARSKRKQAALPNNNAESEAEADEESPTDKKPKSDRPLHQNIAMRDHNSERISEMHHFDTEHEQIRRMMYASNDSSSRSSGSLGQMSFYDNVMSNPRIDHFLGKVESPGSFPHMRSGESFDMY
Briefly: protein-binding microarray (RPBM); PBS, 2% BSA, 51.3 ng/ul salmon testes DNA, 50 uM zinc acetate, 200 nM TF, 25 C, 1 h; high values mean tight binding. The note with it: protein: recombinant; tags: N-terminal polyhistidine and DsRed monomer fusion (pET32a); label: CyDye5-dUTP incorporated in the synthesized complementary strand; 3' TTTTT single-stranded linker to array surface; dsDNA, one strand shown. In a few lines: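 Ni–NTA purification followed expression in E. coli BL21-CodonPlus of transcription factors fused N-terminally to a polyhistidine tag and DsRed. At 200 nM in PBS with 2% BSA, salmon testes DNA and 50 µM zinc acetate, the protein was incubated for 1 h at 25 °C with a custom Agilent array that had been primer-extended with Cy5-dUTP and blocked with 2% BSA. After washing, the array was read on an Axon 4000B scanner. The binding signal is per-feature fluorescence intensity in arbitrary units.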
With “TGCCATTGTCAATCTCTCTGCTCTCCTCATGTAACTGATGCGGAGTCACCTAGTGCAG”, the binding signal is 3180 fluorescence intensity (a.u.).
Take “ATTAAATTTGGGCTAACTGGCCTCCACACATCCCATATAACGGAGTCACCTAGTGCAG”: the binding signal was 11000 fluorescence intensity (a.u.).
Take “AACCATGTTTGACTCAACATAATTAGTGCGACAAACCGCACGGAGTCACCTAGTGCAG”: the binding signal was 4590 fluorescence intensity (a.u.).
As to “TAGATGAAATGGGTTGGGTTGATTTGGGTTGAAATATGATCGGAGTCACCTAGTGCAG”, the binding signal was 6400 fluorescence intensity (a.u.).
In the case of “GAAATTACATATGACAAATCCAGAATTTTGATGGAGTGGTCGGAGTCACCTAGTGCAG”, the binding signal was 6770 fluorescence intensity (a.u.).
Next, “AGGGTAATTACACATTTAACCCTATTTTAAGGTCTAACTACGGAGTCACCTAGTGCAG”: 18400 fluorescence intensity (a.u.).
For the sequence “ATGATATAATTAATTAATTAGCGCGCGGTTCCACCTCCCGCGGAGTCACCTAGTGCAG”, the binding signal was 60200 fluorescence intensity (a.u.).
In the case of “TGGCTCTGATCCATCAATTAGGATTTGCCAGTGCCTCTCCCGGAGTCACCTAGTGCAG” it was 5390 fluorescence intensity (a.u.); in that of “TAATCATGTTAAATTGATGTTATTAGATTTATCATTAAACCGGAGTCACCTAGTGCAG”, 14900 fluorescence intensity (a.u.); in that of “CGTAATTGCATCTCTATTTTCATCTCTACTTCATTTCTCTCGGAGTCACCTAGTGCAG”, 37900 fluorescence intensity (a.u.).
In the case of “CATGAGTAAATCAATCAGGGATGGCAACATTCAGGTTTAGCGGAGTCACCTAGTGCAG” it was 12200 fluorescence intensity (a.u.); in that of “CGAGATAAATCACGGTAATCACAGCAACAGCAACAGCAACCGGAGTCACCTAGTGCAG”, 10400 fluorescence intensity (a.u.).
In the case of “ATTGTTGCTGCTGCTGGATTGATTAGTGGTTAAGCAGATTCGGAGTCACCTAGTGCAG” it was 5320 fluorescence intensity (a.u.).
In the case of “CACAGAATCCTTAATTAATTATATACATATATTGATCATGCGGAGTCACCTAGTGCAG”, the binding signal was 16200 fluorescence intensity (a.u.).
Regarding “TCCACTTGGGTGATTAGAATCTGTCTTCCCTGTTTTAAGCCGGAGTCACCTAGTGCAG”, the binding signal was 7670 fluorescence intensity (a.u.).
Next, “GAGAGACGGTTTAATCAAGGAGCAGTTGATGGGAGAGGCGCGGAGTCACCTAGTGCAG”: 4550 fluorescence intensity (a.u.); “ATGACTTGACGAGGTAAATAAAATTGGACCGGGCAGCAAACGGAGTCACCTAGTGCAG”: 3900 fluorescence intensity (a.u.); “CCTGTTGATTGGTTAGCCCAGCCCATGATGTAGCCCATGACGGAGTCACCTAGTGCAG”: 38200 fluorescence intensity (a.u.).
Next, “TACTTTGATTTGCACACAATCAAATGTACAGTAGTACATGCGGAGTCACCTAGTGCAG”: 28500 fluorescence intensity (a.u.); “AATATATGGATAATTGTACTAGATTATCCTATTTCATACACGGAGTCACCTAGTGCAG”: 6460 fluorescence intensity (a.u.); “CCTAATTGCACCATGATTTGATAATGTTGTGCTACAGTAACGGAGTCACCTAGTGCAG”: 42600 fluorescence intensity (a.u.).
Take “GATTTAATGGATCACCTGCTATTACAGATTCCTTCAGTTGCGGAGTCACCTAGTGCAG”: the binding signal is 4210 fluorescence intensity (a.u.).
As for “CATGATGATAGTGATAGCAACTCAAGCAATACTAACGCACCGGAGTCACCTAGTGCAG”, the binding signal is 14700 fluorescence intensity (a.u.).
Next, “TTTTAAACTAATACTTAATTAATCATATATTAATTAGGTACGGAGTCACCTAGTGCAG”: 19200 fluorescence intensity (a.u.).
In the case of “CAAAATATACTAATTTCTTCAAGCAAAGGTCCAGCCCATCCGGAGTCACCTAGTGCAG” it was 3240 fluorescence intensity (a.u.).
For “TATTGATTTGATAAAACTAATTTAGCATTATAAATATTATCGGAGTCACCTAGTGCAG”, the binding signal was 21300 fluorescence intensity (a.u.).
With “TTCCGGTGATTAGTCAACTGCCACGACCAGATTAATCTACCGGAGTCACCTAGTGCAG”, the binding signal was 20300 fluorescence intensity (a.u.).
Next, “TAATCGTATTAATTGATCAACAGGCTAGGCCAGCCAAACACGGAGTCACCTAGTGCAG”: 13200 fluorescence intensity (a.u.); “ATACATTGATTAATCAGCCAGCCAGCCAGCCAGCCACTGACGGAGTCACCTAGTGCAG”: 28700 fluorescence intensity (a.u.).
In the case of “GGACGTATATATACATTGATTAATACCAAATCCTCAGCACCGGAGTCACCTAGTGCAG” it was 4520 fluorescence intensity (a.u.); in that of “TTAAATTGACTATAGTTGATTTGTAGCCTACAATTGGCAGCGGAGTCACCTAGTGCAG”, 64600 fluorescence intensity (a.u.); in that of “TATAGTGCAGATTTTGAAATTGATGAGTGCACGTTTGGGCCGGAGTCACCTAGTGCAG”, 6560 fluorescence intensity (a.u.).
In the case of “CCACCTGTGATTGAAAACAATTACTTTTGAACATGCGCAGCGGAGTCACCTAGTGCAG” it was 55200 fluorescence intensity (a.u.); in that of “TGACTTGATTAATTGCTTCTATGTTTGGCACCCAATTAATCGGAGTCACCTAGTGCAG”, 44900 fluorescence intensity (a.u.).
With “TTAATTGATTTGGAAATCCTCTAGTTATCTGGATTAGTTTCGGAGTCACCTAGTGCAG”, the binding signal is 37300 fluorescence intensity (a.u.).
In the case of “TTATAATTGTAAATTTTACAAATTAGTCCTCACCTGTTCTCGGAGTCACCTAGTGCAG”, the binding signal is 53400 fluorescence intensity (a.u.).
With “TAAAATTGAAAATTTGATTGAAATTGGAACGATGTGATGGCGGAGTCACCTAGTGCAG”, the binding signal was 64500 fluorescence intensity (a.u.).
Next, “GAATAATTACCGAAAAGGCAATTAATTAGTGACAGGGAGTCGGAGTCACCTAGTGCAG”: 26200 fluorescence intensity (a.u.).
In the case of “TCGTAAAATTAATTGTAAATTGTAATATGATAACAAGGCCCGGAGTCACCTAGTGCAG” it was 33100 fluorescence intensity (a.u.); in that of “CCAAATTCATTAAAATTAACAATAACAATTATATTTGTTTCGGAGTCACCTAGTGCAG”, 10900 fluorescence intensity (a.u.); in that of “CATCGAACATCATGAATTTGATTGGCTTCTACTTTCACGACGGAGTCACCTAGTGCAG”, 17100 fluorescence intensity (a.u.).
Regarding “TGCTGGTTGATTGATTGATTGATGGACAAATAGGTAGATGCGGAGTCACCTAGTGCAG”, the binding signal is 56300 fluorescence intensity (a.u.).
Take “CTAGATTTATAATTAAATAAATTATTATAATATATAACTCCGGAGTCACCTAGTGCAG”: the binding signal is 42700 fluorescence intensity (a.u.).
In the case of “ACATCACTAATTAATGTAATTTAAGTGGCTCATTTGCTCACGGAGTCACCTAGTGCAG” it was 31900 fluorescence intensity (a.u.).

Source of the values: publication PMC7819943, “Rice protein-binding microarrays: a tool to detect cis-acting elements near promoter regions in rice”.
